The text below walks through data of PubChem BioAssay (NCI).

The panel holds about 83,000 compounds, 20% with a hit somewhere; the sample as a whole holds those more often.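 Note: values are percent growth. 100 is the growth of untreated cells, values between 100 and 0 indicate rising inhibition; between -100 and 0 indicates cell death.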 A number with no mark means an inactive call. The source made the active and inactive calls.

In this assay the test system is PC-3 prostate. Briefly: NCI-60 one-dose screen, 48 h (100 = growth as untreated, 0 = no growth, -100 = all killed). The settings on record: 10 µM unless noted. How it is done:
Growth inhibition of the PC-3 human tumor cell line is measured as a screen for anti-cancer activity. Cells are grown in 96 well plates and exposed to the test compound for 48 hours. Compounds are tested at a single concentration, which is 10^-5 M for most compounds. The reported endpoint is percent growth (GI% or GIPRCNT), where numbers from 0 - 100% represent growth inhibition, and numbers from -100% - 0 represent cell death. For example, a value of 40 represents 60% growth inhibition. A value of 0 means no net growth occurred over the course of the experiment. A value of -40 indicates 40% of cells at the beginning of the experiment died by the end of the experiment. A value of -100 means all cells are dead at the end of the experiment.
NCI-60 Human Tumor Cell Lines Screen was performed using the standard one-dose NCI protocol, which is described in more detail at https://dtp.cancer.gov/discovery_development/nci-60/default.htm.
Compounds with GIPRCNT values below 10 were considered active. Activity score was based on GIPRCNT using the following formula: […]
Score is 0 for GIPRCNT values of 100 or above, 50 for GIPRCNT values of 0, and 100 for GIPRCNT values of -100.
With `COc1ccc(N2CCN(Cc3cc(C(=O)/C=C/c4c[nH]c5ccccc45)ccc3O)CC2)cc1`, the growth is 88.3%. For the compound `COc1ccc(/C=C/c2c(C(C)=O)c(C)nc3ccccc23)cc1`, the growth is 76.1%. For the compound `COc1cc2c(cc1O)CCN1C[C@@H](CC(C)C)[C@@H](O)C[C@@H]21`, the growth is 86.3%. For `CCN(CC)c1ccc(N=O)cc1`, the growth was 44.6%. Under `COc1ccc(Nc2[nH]n3c(=O)cc(-c4ccccc4)nc3c2C(=O)Nc2ccc(C)cc2)c(OC)c1` stands 76.9%. For `COc1cc(-c2nn(-c3cccc(NC(=O)c4ccc(Cl)c(C(F)(F)F)c4)c3)cc2-c2ccncc2)ccc1Cl`, the growth is 18.6%. In the case of `O=C(Nc1cccc(-n2cc(-c3ccncc3)c(-c3ccc(Cl)c(O)c3)n2)c1)Nc1cc(C(F)(F)F)cc(C(F)(F)F)c1`, the growth is -32.4% (active).

In the case of `COc1ccncc1S(=O)(=O)NC(=O)Nc1ccc(Cl)c(Cl)c1`, the growth is 91.9%. The result for `Nc1nnc(-c2ccc3ccccc3c2O)o1` reads 82.8%; that for `O=c1cc/c(=N\Nc2ccccc2)c(=O)/c1=N/Nc1ccccc1`, 63.6%. With `CCCCN(CCCC)C(=O)CC`, the growth is 98.2%. As for `C=C(C)[C@@H]1C[C@@H]2Cc3ccc(Cl)c(C)c3N1O2`, the growth was 87.9%. Under `CC1=C(C#N)C(=O)NC(C)C1` (stereo not given) stands 94.9%; under `CC(C)(C)n1cc(-c2ccnc(NCCCNS(=O)(=O)c3ccc(C(F)(F)F)cc3)c2)c(-c2cccc(O)c2)n1`, 13.2%; under `O=S(=O)(NCCCNc1nccc(-n2ccc3cccnc32)n1)c1ccc(Br)cc1`, 96.5%. Take `CC(C)CC1NC(C)(C)CO1` (stereo not given): the growth is 94.4%.

Take `COC(=O)C(Sc1ccc(Cl)cc1)C1SC(=S)N(Cc2ccccc2)C1=O` (stereo not given): the growth was 97.4%. For the compound `COc1cc(C2CC(c3ccc4c(c3)OCO4)=NN2C=O)cc(OC)c1OC` (stereo not given), the growth was 47.9%. On to `CC(C)(C)OC(=O)NCCc1ccc(N=C=S)cc1`, for which the growth was 66.3%.

Turning to `Cc1cc(C2(c3cc(C)c(O)cc3C)OS(=O)(=O)c3ccccc32)c(C)cc1O`, the growth is 87.2%. For `COc1ccc(Nc2nn3c(C)cc(C)nc3c2C(=O)Nc2ccc(C)cc2)c(OC)c1`, the growth was 98.8%.

Regarding `COc1ccc(-c2c(N)n[nH]c2-c2cc(OC)c(OC)c(OC)c2)cc1`, the growth was 40.9%. On to `CN1CCN(Cc2ccc(NC(=O)c3cncc(C#Cc4cnc(N)c5ccncc45)c3)cc2C(F)(F)F)CC1`, for which the growth was 25.5%. With `CCN(CC)c1ccc(CNc2ccnc3ccccc23)cc1`, the growth was 42.4%.

As to `CCOC(=O)c1c(/N=C2\SC(=O)/C(=C\C(=O)OC)N2NC)sc2c1CCN(C(=O)OCC)C2`, the growth was 94.8%.

Regarding `O=[N+]([O-])c1cccc(-c2nc3sccn3c2-c2ccnc(NCCCNS(=O)(=O)c3ccc(C(F)(F)F)cc3)n2)c1`, the growth was 12%. Turning to `O=C(Nc1cccc(-n2cc(-c3ccncc3)c(-c3ccc(Cl)c(O)c3)n2)c1)Nc1ccc(Cl)c(Cl)c1`, the growth was 5.43% (active).

With `COc1ccc(-c2[nH]nc(N)c2-c2cc(OC)c3c(c2)OCO3)cc1`, the growth was 93.7%. On to `CN(C)c1oc(C2OC2c2ccccc2)nc1C#N` (stereo not given), for which the growth was 101%. Consider `O=C1c2c(c3c4ccccc4n(CCCCCCBr)c3c3[nH]c4ccccc4c23)C(=O)N1O`, for which the growth was 4.24% (active). The result for `CCCCOc1ccc(/C=C2/SC(N3CCCC3)=NC2=O)cc1` reads 88.7%.

For the compound `O=C(CSc1nc2ccccc2[nH]1)c1ccc(N2CCOCC2)cc1`, the growth is 100%. For the compound `Cc1ccc(S(=O)(=O)c2nc(-c3ccccc3)oc2S(C)(=O)=O)cc1`, the growth is 84%. As to `COc1cc([N+](=O)[O-])c2ncccc2c1O`, the growth is 78.9%. Turning to `O=C1NN(C(=O)c2ccc(Cl)cc2)C(c2ccccc2)=N/C1=C\c1cn(-c2ccccc2)nc1-c1ccccc1`, the growth was 94.8%.

In the case of `NC(=O)c1c(NC(=S)Nc2ccc(OC(F)(F)F)cc2)sc2c1CCC1(C2)OCCO1`, the growth is 92.6%.

Turning to `COc1ccc(/C=C2\CN(Cc3cn(CCNc4ccnc5cc(Cl)ccc45)nn3)C/C(=C\c3ccc(OC)c(OC)c3)C2=O)cc1OC`, the growth is 12.1%. Take `c1ccc(-c2nnc(-c3ccccn3)s2)nc1`: the growth is 93.8%.

In the case of `COc1ccc(C2C(C#N)=C(N)Oc3c2ccc2ccccc32)cc1` (stereo not given), the growth was 39.9%.

As for `CCCCN(CCCC)c1ccc(C(=N)c2ccc(N(CCCC)CCCC)cc2)cc1`, the growth was -94.4% (active).
